Compound activity (PubChem)
GDH-TPI counter: GDH-TPI coupling enzyme inhibitors, primary screen, artefact control for M. tuberculosis FBA inhibitor project, biochemical, absorbance, full deck; GDH-TPI coupled enzyme counterscreen, NADH absorbance; inhibition, % at 4.8 µM; hit rate 1.2% among 360,000; AID 588335, 2011; in the data active = inhibition above about 30%
FBA Mtb inh: Mtb FBA enzyme inhibitors, primary screen, biochemical, fluorescence, strain H37Rv; purified M. tuberculosis FBA, fluorescence read-out; inhibition, % at 1 µM; hit rate 2.3% among 360,000; in the data active = inhibition above about 27%
Rv3671c inh: Rv3671c serine protease inhibitors, primary screen, biochemical, fluorescence polarization, M. tuberculosis H37Rv; inhibition, % at 5.96 µM; P9WHR9; hit rate 0.048% among 320,000; in the data active = inhibition above about 38%;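 also: extracellular domain of Rv3671c used as enzyme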
Target sequence (P9WHR9 whole entry, looked up, the tested form may be a part): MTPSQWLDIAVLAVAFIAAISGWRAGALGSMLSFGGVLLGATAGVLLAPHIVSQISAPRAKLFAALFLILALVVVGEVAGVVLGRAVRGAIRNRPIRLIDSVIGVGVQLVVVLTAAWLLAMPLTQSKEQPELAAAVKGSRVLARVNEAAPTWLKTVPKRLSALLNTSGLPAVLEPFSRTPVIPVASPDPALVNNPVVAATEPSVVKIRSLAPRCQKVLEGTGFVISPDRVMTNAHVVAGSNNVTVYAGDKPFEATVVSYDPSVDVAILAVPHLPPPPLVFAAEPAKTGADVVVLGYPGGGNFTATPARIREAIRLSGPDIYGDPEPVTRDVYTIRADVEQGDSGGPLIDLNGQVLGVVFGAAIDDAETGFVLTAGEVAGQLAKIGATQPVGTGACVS
UGM FP inh: M. tuberculosis UGM enzyme inhibitors, primary screen, biochemical, fluorescence polarization, single point; UDP-galactopyranose mutase (Mycobacterium tuberculosis (strain ATCC 25618 / H37Rv)), …; purified UGM, fluorescence polarization probe displacement; inhibition, % at 10 µM; hit rate 0.06% among 320,000; AID 504406, 2011; in the data active = inhibition above about 10%, passing the limit was not always enough; inconclusive = no clear call, values can overlap the other calls
Mtb bLac sens: beta-lactam sensitization of Mtb H37Rv, H37Rv; M. tuberculosis H37Rv growth with meropenem, percent inhibition; inhibition, % at 25 µM; hit rate 0.27% among 330,000; AID 434955, 2010; call rule not given here;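 also: growth measured after seven days incubation then overnight dye step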
Each line names hits and unclear results; the compound was inactive in the other large screens. The list is not random: actives were taken first. Their share in the collection is about 3.5%.

N#Cc1nc(-c2ccccc2F)oc1N1CCN(C(=O)c2ccco2)CC1	FBA Mtb inh 115
Cn1c(-c2ccccc2)c(/C=N/NC(=O)c2ccc(O)cc2)c2ccccc21	GDH-TPI counter 52
O=C1N/C(=N\S(=O)(=O)Cc2ccccc2)S/C1=C/c1cc([N+](=O)[O-])ccc1O	GDH-TPI counter 39
Cc1c(-c2cccc(NC(=O)c3ccco3)c2)nc2ncccn12	FBA Mtb inh active
C=CCSc1nnc(-c2cc3c(s2)-c2ccccc2CC3)o1	FBA Mtb inh active
CCS(=O)(=O)Nc1ccc(C(=O)CC2(O)C(=O)Nc3ccccc32)cc1 (stereo not drawn)	GDH-TPI counter 38.6, Mtb bLac sens inconclusive
COc1ccc(C(=O)N/N=C/c2ccc(OC)c(COc3ccccc3)c2)cc1	GDH-TPI counter 37
CCCCNc1c(-c2ccc(SC(C)CC)c(OC)c2)nc2ccc(Cl)cn12 (stereo not drawn)	none
Cc1ccc2nc3c(cc(C(=O)NCc4ccccc4)c(=N)n3CCCn3ccnc3)c(=O)n2c1	FBA Mtb inh 131 (no result: Rv3671c inh, UGM FP inh, Mtb bLac sens)
CCCc1cc(-n2cnc3ccccc32)n2c(nc3ccccc32)c1C#N	none
O=c1[nH]c(N/N=C/c2ccccc2Br)nnc1-c1ccccc1	GDH-TPI counter 39
N#Cc1nc(-c2ccccc2)oc1N1CCC(C(N)=O)CC1	FBA Mtb inh active
O=c1[nH]c(=S)c2c(n1-c1ccccc1)CCC2	GDH-TPI counter 35
Cc1ccc(SCC(=O)Nc2cc(S(=O)(=O)N3CCCCC3)ccc2C)cc1	none
Cc1ccc2nc3c(cc(C(=O)NC4CCS(=O)(=O)C4)n3Cc3ccccc3)c(=O)n2c1 (stereo not drawn)	FBA Mtb inh active
CSc1ccc(/C=N/NC(=O)c2ccc(O)cc2)cc1	GDH-TPI counter 55
COc1ccccc1-c1nc(COc2ccc(Cl)cc2Cl)no1	none
CCOc1cc(/C=N/N=C2/NC(=O)C(CC(=O)O)S2)ccc1OS(=O)(=O)c1ccc(C)cc1 (stereo not drawn)	none (no result: Rv3671c inh, UGM FP inh, Mtb bLac sens)
Clc1cccc(-c2ccnc3nc(-n4cccc4)nn23)c1	none
C(=N\Nc1ncnc2sc3c(c12)CCC3)/c1cccs1	GDH-TPI counter 33.3
O=C(/C=C/c1ccc(F)cc1)Nc1ccc2[nH]c(=O)[nH]c2c1	GDH-TPI counter 42
COc1ccc(N/C=C(\C#N)c2ccc(OCCCF)cc2)cc1	none
COc1cc(/C=C2/SC(=O)NC2=O)ccc1Oc1ccc([N+](=O)[O-])cc1[N+](=O)[O-]	none
N#C/C(=C\c1ccc(OCc2ccc(F)cc2)cc1)C(=O)Nc1cccc(C(=O)O)c1	GDH-TPI counter 73
CC(=O)c1cccc(Nc2ncnc3ccc(Br)cc23)c1	none
Cn1c(=O)c2[nH]c(C=Cc3ccc4c(c3)OCO4)nc2n(C)c1=O	GDH-TPI counter 31 (no result: Rv3671c inh, UGM FP inh, Mtb bLac sens)
CNS(=O)(=O)c1ccc2c(c1)C(=O)c1cc(S(=O)(=O)NC)ccc1CC2	none
COc1ccc(C#Cc2c(-c3ccccc3)n(-c3ccccc3)c3ccc(CO)cc23)cc1	GDH-TPI counter 33, FBA Mtb inh 113
COc1cccc(/C=C(\C#N)c2nc3ccccc3[nH]2)c1OCC(=O)O	GDH-TPI counter 35.0
c1ccc2c(c1)NC1(CCCC1)n1c-2nc2ccccc21	FBA Mtb inh active
Cc1cc(C(=O)N/N=C/c2cccnc2)n[nH]1	none
O=C(N/N=C/c1ccc2ncccc2c1)c1cc(-c2cccs2)nc2ccccc12	GDH-TPI counter 39.1
Cc1cc(NC(=O)c2ccccc2NS(=O)(=O)c2c(C)c(C)cc(C)c2C)no1	none
Cc1ccc(/C=N/NC(=O)c2cc3c(ccc4ccccc43)o2)o1	none (no result: Rv3671c inh, UGM FP inh, Mtb bLac sens)
COc1ccc(C2CC(c3ccccc3)=NN2C(=S)Nc2ccccc2)cc1 (stereo not drawn)	GDH-TPI counter 34
COc1cccc(NC(=O)c2cc3c(=O)n4ccccc4nc3n(CC(C)C)c2=N)c1	none
COc1ccc(C2C=C(c3ccc(C)cc3)Nc3ncnn32)cc1 (stereo not drawn)	FBA Mtb inh active (no result: Rv3671c inh, UGM FP inh, Mtb bLac sens)
COc1cc2c(cc1OC)CN(C(=O)COc1ccccc1[N+](=O)[O-])CC2	none
Cn1ncc(N=Cc2ccccc2[N+](=O)[O-])c1C(N)=O	none
OCC[C@H]1C[C@H](O)[C@@H](O)[C@]2(CCCc3ccccc3O2)O1	none
CCOc1cc(/C=N/N=C2/NC(=O)C(CC(=O)O)S2)ccc1OCc1ccccc1Cl (stereo not drawn)	GDH-TPI counter 39.7
COc1ccc(C2/C(=C(/O)c3ccc(C)cc3)C(=O)C(=O)N2c2ccccn2)cc1OC (stereo not drawn)	GDH-TPI counter 31.6
CN(C(=O)CSc1nc2sc3c(c2c(=O)n1C)CCC3)C1CCS(=O)(=O)C1 (stereo not drawn)	none
COC(=O)c1ccc(Oc2ccc(C(F)(F)F)cn2)cc1	none
O=C(NCc1ccc(F)cc1)C1CC(=O)N(C2CCCCCCC2)C1 (stereo not drawn)	none
COc1ccc2cc(C(=O)C3CCCN(C(=O)Cc4c(C)noc4C)C3)ccc2c1 (stereo not drawn)	FBA Mtb inh 181.7
O=C(NC1CCN(C(=O)Nc2ccc(F)cc2)CC1)c1ccc(F)cc1	none
COCCn1c(SCC(=O)NCCCN2CCCC2=O)nc2sc3c(c2c1=O)CCCC3	none (no result: Rv3671c inh, UGM FP inh, Mtb bLac sens)
N#Cc1nc(-c2ccccc2F)oc1NC1CCCCC1	FBA Mtb inh 175
COC(=O)c1ccc2c(c1)NC1=C(C(=O)CC(C)(C)C1)C(c1ccncc1)N2 (stereo not drawn)	GDH-TPI counter 31
Cc1noc(NS(=O)(=O)c2ccc(NC(=O)c3cnc4n(c3=O)CCS4)cc2)c1C	GDH-TPI counter 34
COc1cc(/C=C2/S/C(=N/S(=O)(=O)Cc3ccccc3)NC2=O)c([N+](=O)[O-])cc1OC	GDH-TPI counter 34
Cc1ccc(/C=C(\C#N)c2nc3ccccc3[nH]2)s1	GDH-TPI counter 36.7
CCNC(=S)N/N=C(\C)c1ccc(Cl)s1	GDH-TPI counter 31
COc1cc2c(cc1OC)C(c1cc3ccc(C)cc3[nH]c1=O)N(C(=O)c1ccco1)CC2 (stereo not drawn)	none
Cc1cccnc1NC(=O)c1ccc(NS(=O)(=O)/C=C/c2ccccc2)cc1	none
Cc1ccc(S(=O)(=O)N2CCN(C(=O)c3ccc([N+](=O)[O-])cc3)C2)cc1	none
COc1ccccc1-c1nc(C#N)c(N2CCC(Cc3ccccc3)CC2)o1	FBA Mtb inh 44
O=C(NNS(=O)(=O)c1ccc(Br)cc1)c1cccs1	none
COC(=O)c1ccccc1N/C=C1\CCc2c(c(C)nn2-c2ccccn2)C1=O	GDH-TPI counter 32
O=c1[nH]c2ccccc2nc1/C=C/c1ccccc1	none
COc1ccc(N(C)C(=O)c2cc3c(s2)-c2ccccc2OC3)c(OC)c1	Mtb bLac sens inconclusive
CC(=O)c1ccc(N2CCN(C(=O)c3nn(C)c4c3CS(=O)(=O)c3ccccc3-4)CC2)cc1	GDH-TPI counter 40.5
CCCCN1C(=O)C(=O)N(CC(=O)c2ccc3c(c2)OCO3)C1=O	none
Cc1cc2c(cc1S(=O)(=O)NC1CCCCC1C)OCC(=O)N2 (stereo not drawn)	none
CCn1cc(CN2CCCC(C(=O)Nc3cccc(-c4cc5ccccc5[nH]4)c3)C2)cn1 (stereo not drawn)	none
CCOc1cc(/C=N/n2c(C)nnc2C)ccc1O	GDH-TPI counter 40
COCCCN1C(=O)C(=O)/C(=C(/O)c2ccccc2)C1c1ccc(N(C)C)cc1 (stereo not drawn)	none
